VLA-4 inh: inhibition in human VLA-4 binding assay, primary screen, VLA-4 allosteric modulator project, MLPCN library, flow cytometry, VLA-4 expressing cells; Integrin alpha-4 (Homo sapiens), P13612; ligand binding flow cytometry; inhibition, % (about 7 µM as worked out from the volumes in the protocol); actives 0.2% (n = 330,000); AID 2557, 2010; in the data active = inhibition above about 50%
AGP1-GFP MLPCN: modulators of AGP1-GFP expression in yeast TOR pathway, primary screen, cell-based, multiplex flow cytometry, S. cerevisiae, MLPCN library | actives 0.02% (n = 320,000) | AID 2066, 2009 | GFP response vs DMSO, % at 10 µM | 3 h; GFP as percent of DMSO wells;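 active = GFP response relative to DMSO above a set limit, near screen average plus 3 SD, cut at about 150% in these data; inconclusive = fewer than 70 cells counted for the yeast strain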;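 note: median GFP channel fluorescence of the gated AGP1 strain per well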
RPL19A TOR yeast: RPL19A-GFP expression modulators in yeast, primary screen, cell-based, S. cerevisiae, multiplex flow cytometry, MLPCN; S. cerevisiae RPL19A-GFP strain, 3 h; stronger effect = lower value; percent response vs DMSO, % at 10 µM; actives 0.3% (n = 330,000); AID 2025, 2009;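 active = percent response vs DMSO below 50%; inconclusive = fewer than 70 events counted for the yeast strain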;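 note: median channel GFP fluorescence of the barcoded RPL19A-GFP strain; ratio of sample median GFP to plate DMSO average so 100% = DMSO; lower means less RPL19A-GFP as with rapamycin TOR inhibition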
LAP4-GFP MLPCN: modulators of LAP4-GFP expression in yeast, primary screen, S. cerevisiae, multiplex flow cytometry, MLPCN library; 3 h; median GFP as percent of DMSO wells; GFP response vs DMSO, % at 10 µM; actives 0.34% (n = 320,000); AID 2023, 2009;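 active = GFP response vs DMSO above a set limit, about the screen mean plus 3 SD, cut at about 150% in these data; inconclusive = under 70 cell events counted for the yeast strain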
MEP2 TOR yeast: modulators of MEP2-GFP levels in yeast, primary screen, S. cerevisiae, multiplex flow cytometry, MLPCN library; S. cerevisiae MEP2-GFP strain, 3 h; 100% = DMSO control level; GFP response vs DMSO, % at 10 µM; actives 0.51% (n = 330,000); AID 2016, 2009;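 active = GFP response versus DMSO above a set limit, roughly screen mean plus 3 SD, cut at about 180% in these data; inconclusive = fewer than 70 cells counted for a yeast strain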;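 note: median GFP fluorescence of the barcode-gated MEP2-GFP cells per well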
CIT2 TOR yeast: modulators of CIT2-GFP expression in yeast, primary screen, S. cerevisiae, GFP fusion, multiplex flow cytometry, MLPCN library; S. cerevisiae CIT2-GFP strain, 3 h; 100 means same as DMSO wells; GFP response vs DMSO, % at 10 µM; actives 0.065% (n = 320,000); AID 2029, 2009;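 active = GFP response relative to DMSO above a set limit, near the screen mean plus 3 SD, cut at about 150% in these data; inconclusive = Fewer than 70 cells measured for a yeast strain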;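 note: ratio of well median GFP fluorescence to mean of DMSO wells on the plate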
Numbers without * were called inactive; i = inactive; ? = inconclusive; . = no result shown; + = active, no number; [ ] = remark or other dose. Hits are enriched below; roughly 1.1% of the tested compounds scored in any of these assays.

SMILES	VLA-4 inh	AGP1-GFP MLPCN	RPL19A TOR yeast	LAP4-GFP MLPCN	MEP2 TOR yeast	CIT2 TOR yeast
Nc1nc(NCC2CCCO2)nc(Nc2ccccc2)c1[N+](=O)[O-] (centres undefined)	4	98	102	111	103	92
Cc1noc(NC(=O)c2ccc(Cl)cc2)c1Cl	5	?	41*[may fluoresce violet]	125	92	?
CCOC(=O)c1c2ccccc2[n+]([O-])n1[C@@H](C)C(N)=O	13	?	30*[may fluoresce violet]	105	281*[may fluoresce violet]	?
CCOc1ccccc1-c1noc(CCC(=O)Nc2cccnc2)n1	-12	68	68	88	223*	89
CN(C)Cc1c(O)c(Cl)cc2c3c(c(=O)oc12)CCCC3	16	32	54	106	175*[may fluoresce violet]	?
CCOC(=O)C1(C)/C(=N/Nc2ccccc2Cl)C(=O)C(=O)N1c1ccccc1 (centres undefined)	1	.	41*[may fluoresce violet]	106	561*[may fluoresce violet]	?
N#CC(C#N)=C1C=C2C=C(N3CCCCC3)CCC2CC1 (centres undefined)	i	190*[may fluoresce green]	217	712*[may fluoresce green]	896*[may fluoresce green]	631*[may fluoresce green]
O=C(Nc1cccnc1)c1c(O)c2cccc3c2n(c1=O)CC3	3	?	49*[may fluoresce violet]	38	150	?
Cn1c(=O)[nH]c(=O)c2c1nc(N1CCCCC1)n2CCOc1ccccc1	-2	26	.	90	218*	118
COc1ccc(Cc2nc3ccc(S(=O)(=O)N4CCOCC4)cc3[nH]2)cc1OC	4	101	101	99	99	98
NCCSc1c(-c2ccc(F)cc2)[nH]c2ccccc12	3	25	74	101	616*[may fluoresce violet]	?
C[C@]12CCC(=O)C=C1CC[C@@H]1[C@@H]2CC[C@@]2(C)[C@H]1CC[C@]2(O)C(=O)CO	36	87	102	123	97	78
CC(C)[C@H](NC(=O)c1ccccc1Cl)C(=O)Nc1nc(-c2ccccn2)cs1	14	102	95	103	93	95
CC(=O)Nc1ccc(S(=O)(=O)Nc2ccc3[nH]c(=O)[nH]c3c2)cc1	2	22	44*[may fluoresce violet]	107	653*[may fluoresce violet]	?
C=CCN1C(=O)C2C(C(=O)NC)C3(C)C=CC2(O3)C1C(=O)NCc1ccc(OC)cc1 (centres undefined)	0	?	56	101	519*[may fluoresce violet]	?
O=C(NCCc1ccccc1)C(c1ccc(F)cc1)N(C(=O)c1csnn1)C1CC1 (centres undefined)	-3	?	28*[may fluoresce violet]	57	201*[may fluoresce violet]	?
COc1ccccc1NC(=O)c1ccccc1N(Cc1ccccc1)S(C)(=O)=O	8	100	101	93	105	99
O=C1C=C(c2ccc3cc[nH]c3c2)C[C@@H](c2ccc3c(c2)OCO3)C1	-1	92	91	107	94	88
CN1CCN(C(c2ccc(Cl)cc2)c2cc(Cl)c3cccnc3c2O)CC1 (centres undefined)	20	38	65	164*	140	80
COc1cc(C(=O)OCC(=O)c2ccccc2)cc2c1OCCO2	17	99	103	103	97	98
Fc1ccccc1-c1nc(NCCCN2CCOCC2)c2ccccc2n1	11	98	102	111	208*	103
CC1CCN(S(=O)(=O)c2cccc(C(=O)Nc3nccs3)c2)CC1	-29	112	105	166*	214*	152*
COc1cccc(N2CCN(c3nc(-c4ccccc4C)cc(=O)[nH]3)CC2)c1	14	95	101	102	121	104
COC(=O)N1C(=O)[C@](c2ccccc2)(C2CCCC2)N1C(=O)OC	16	79	96	105	89	64
N#CCCn1cc(CNC2CCC(O)CC2)c2ccccc21 (centres undefined)	1	?	46*[may fluoresce violet]	60	245*[may fluoresce violet]	?
SMILES	VLA-4 inh	AGP1-GFP MLPCN	RPL19A TOR yeast	LAP4-GFP MLPCN	MEP2 TOR yeast	CIT2 TOR yeast
COc1ccccc1CN1CC(C(=O)NC2CCOCC2)CCC1=O (centres undefined)	10	92	94	95	89	86
COc1ccc(CNC(=O)CCC(=O)Nc2nnc(C(F)(F)F)s2)cc1	5	119	95	104	103	161*[may fluoresce green]
CC(C)CC(=O)Nc1ccc(C(=O)CN2CCN(c3ccc(O)cc3)CC2)cc1	14	?	26*[may fluoresce violet]	58	237*[may fluoresce violet]	?
COc1ccc2[nH]c3c(=O)n(Cc4ccncc4)cnc3c2c1	6	105	102	104	105	98
CCCn1c(Oc2ccccc2)nc2c1c(=O)n(C)c(=O)n2C	6	97	99	95	96	95
Clc1ccc(Oc2cnc3ccccc3n2)cc1	30	104	99	102	99	104
CCc1cc(C(=O)Cc2ccccn2)c(O)cc1O	8	14	63	73	270*[may fluoresce violet]	?
COc1cc2c(cc1OC)C(c1cccc(OC)c1OC)CC(=O)N2 (centres undefined)	12	94	96	89	99	100
O=C(NC1CCN(C(=O)Nc2ccc(F)cc2)CC1)c1cccc(F)c1	-5	?	30*[may fluoresce violet]	59	200*[may fluoresce violet]	?
c1ccc(-c2nc(N3CCN(c4ccccc4)CC3)nc(-n3ccnc3)n2)cc1	3	20	59	127	243*[may fluoresce violet]	?
CC(=O)c1cn(CC(=O)Nc2ccccc2C)c2ccccc12	13	104	95	98	99	96
COc1cc(SC)ccc1C(=O)NCCCn1ccnc1	9	?	39*[may fluoresce violet]	138	575*[may fluoresce violet]	?
CCn1ccnc1C(O)(c1ccccc1)c1ccccc1	4	94	101	97	99	103
COc1cc(OC)cc(C(=O)/C=C2\Sc3ccccc3N2C)c1	7	98	97	100	100	95
COc1ccc(C2=NOC(Cn3nc(C(=O)NCC4CC4)cc3-c3ccccc3)C2)cc1 (centres undefined)	15	100	97	99	100	95

Screening results deposited in PubChem BioAssay by NMMLSC.
